Experiment [1] in a line: BSK_4H_Eotaxin3: BioMAP Diversity Plus: 4H Assay for Eotaxin 3 Biomarker Activity (AID 2283000).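 On outcome: CCL26 protein level quantified by ELISA in parallel with SRB cytotoxicity check.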 The following applies: primary human endothelial cells (HUVEC); actives raise or lower the signal. The procedure, abridged: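 Endothelial primary cells (human umbilical vein) exposed to compound for 24 h. ELISA detection of Eotaxin-3.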
For experiment [2], the target named is human Peroxisome Proliferator-activated Receptor delta (PPARd), PPARD (gene 5467) (UniProt Q03181). The experiment can be described thus: ATG_PPARd_TRANS: Attagene TRANS-FACTORIAL HepG2 Assay for human Peroxisome Proliferator-activated Receptor delta (PPARd) (AID 2283002; active means hit-call score of the fitted dose curve at least 0.9, where 1 is the maximum). In outline:
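Read-out is induced reporter mRNA, quantified by RT-PCR with fluorescent labelling and capillary electrophoresis after 24 h dosing. Cells are HepG2 transiently carrying multiple GAL4-UAS reporter units driven by exogenous NR-GAL4 chimeras; DMSO serves as baseline.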

Read-out in experiment [3]: Intercellular Adhesion Molecule 1 (ICAM1), ICAM1 (gene 3383)
The experiment can be described thus: BSK_3C_ICAM1: BioMAP Diversity Plus: 3C Assay for Intercellular Adhesion Molecule 1 (ICAM1) Biomarker Activity (AID 2283003). The following applies: primary human endothelial cells (HUVEC); actives raise or lower the signal. The procedure, abridged: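 ICAM-1 levels measured by ELISA after HUVEC cultures in the 3C system had been dosed for 24 h. Gain or loss of signal relative to DMSO was fitted in both directions.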

A short description of experiment [4]: BSK_3C_Proliferation: Cell Proliferation Assessment in the BioMAP Diversity Plus: 3C Assay (AID 2283006).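 On AC50: potency may reflect either rise or fall in cell number versus DMSO.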 Particulars: primary human endothelial cells (HUVEC). In outline:
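Read-out is total protein by SRB absorbance at 560 nm, taken as a proxy for relative cell number. Primary human umbilical vein endothelium cultured below confluence was dosed for 48 h, TCA-fixed and SRB-stained; curves were fitted bidirectionally versus DMSO.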

Experiment [5] concerns the target Peroxisome proliferator-activated receptor gamma (Homo sapiens) (UniProt P37231). Briefly: ATG_PPARg_TRANS: Attagene TRANS-FACTORIAL HepG2 Assay for human Peroxisome Proliferator-activated Receptor-gamma (PPARg) (AID 2283007; active means hit-call score of the fitted dose curve at least 0.9, where 1 is the maximum). The procedure, abridged: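 Multiplexed reporter transcription units in HepG2, 24 h dosing, reporter transcripts quantified by fluorescent RT-PCR and capillary electrophoresis. Increase over DMSO scored.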

The target of experiment [6] is human Retinoid X Receptor beta (RXRb), RXRB (gene 6257) (UniProt P28702). Briefly: ATG_RXRb_TRANS: Attagene TRANS-FACTORIAL HepG2 Assay for human Retinoid X Receptor beta (RXRb) (AID 2283013; active means hit-call score of the fitted dose curve at least 0.9, where 1 is the maximum). The procedure, abridged:
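Transfect HepG2 with GAL4-UAS multi-reporter constructs (chimeric NR-Gal4, TRANS format); dose compound 24 h; isolate RNA, RT-PCR, FAM primer extension, HpaI digest; quantify by capillary electrophoresis; positive direction vs DMSO.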

Read-out in experiment [7]: E-selectin (Homo sapiens) (UniProt P16581)
The experiment can be described thus: BSK_3C_Eselectin: BioMAP Diversity Plus: 3C Assay for Eselectin Biomarker Activity (AID 2283015).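 Further: cell surface E-selectin protein quantified by ELISA 24 h after dosing.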 Particulars: primary human endothelial cells (HUVEC); actives raise or lower the signal. In outline: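 Human vascular endothelium from umbilical vein is exposed to test chemicals for 24 h. E-selectin levels are read by ELISA and compared with DMSO controls.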

Read-out in experiment [8]: Interleukin-1 alpha (IL1a), IL1A (gene 3552)
The experiment can be described thus: BSK_BE3C_IL1a: BioMAP Diversity Plus: BE3C Assay for Interleukin-1 alpha (IL1a) Biomarker Activity (AID 2283016). Particulars: primary human bronchial epithelial cells; actives raise or lower the signal. The procedure, abridged:
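BE3C primary human bronchial epithelium; cpd 24 h; IL-1a by ELISA; bidirectional fit vs DMSO; parallel SRB (0.1% SRB, 10% TCA fix, 560 nm) for cytotoxicity.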

Read-out in experiment [9]: Monocyte Chemoattractant Protein-1 (MCP1), CCL2 (gene 6347)
The experiment can be described thus: BSK_3C_MCP1: BioMAP Diversity Plus: 3C Assay for Monocyte Chemoattractant Protein-1 (MCP1) Biomarker Activity (AID 2283017). Particulars: primary human endothelial cells (HUVEC); actives raise or lower the signal. The procedure, abridged:
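Endothelial cells from human umbilical vein are dosed with chemical, cultured 24 h, then assayed for MCP-1 by ELISA; both increases and decreases are modelled against DMSO controls.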

Read-out in experiment [10]: Monocyte Chemoattractant Protein-1 (MCP1), CCL2 (gene 6347)
The experiment can be described thus: BSK_4H_MCP1: BioMAP Diversity Plus: 4H Assay for Monocyte Chemoattractant Protein-1 (MCP1) Biomarker Activity (AID 2283018). Particulars: primary human endothelial cells (HUVEC); actives raise or lower the signal. The procedure, abridged:
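ELISA read-out of MCP-1 from human vascular endothelial primary cells taken at 24 hours after compound exposure. Activity was fitted in both directions relative to DMSO, which served as negative control.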

In experiment [11] the target is human Peroxisome Proliferator-activated Receptor alpha (PPARa), PPARA (gene 5465) (UniProt Q07869). Briefly: ATG_PPARa_TRANS: Attagene TRANS-FACTORIAL HepG2 Assay for human Peroxisome Proliferator-activated Receptor alpha (PPARa) (AID 2283001; active means hit-call score of the fitted dose curve at least 0.9, where 1 is the maximum). In outline:
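Read-out is fluorescence of reporter cDNA fragments resolved by capillary electrophoresis after RT-PCR. Human HepG2 liver cells carried transfected PPARa-Gal4 chimera and GAL4-UAS reporter units, treated 24 h; activity scored as increase over DMSO.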

Experiment [12] concerns the target Retinoic acid receptor alpha (Homo sapiens) (UniProt P10276). Briefly: ATG_RARa_TRANS: Attagene TRANS-FACTORIAL HepG2 Assay for human Retinoic Acid Receptor alpha (RARa) (AID 2283005; active means hit-call score of the fitted dose curve at least 0.9, where 1 is the maximum). The procedure, abridged:
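Reporter transcripts, measured by RT-PCR with fluorescent labeling and capillary electrophoresis after 24 h dosing, reflect activity of an exogenous human RARa–GAL4 fusion in transiently transfected HepG2. Fitted for increase relative to DMSO.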

Experiment [13] has as its target Nuclear receptor subfamily 1 group I member 2 (Homo sapiens) (UniProt O75469). The experiment can be described thus: ATG_PXR_TRANS: Attagene TRANS-FACTORIAL HepG2 Assay for human Pregnane X Receptor (PXR) (AID 2283008; active means hit-call score of the fitted dose curve at least 0.9, where 1 is the maximum). In outline:
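Measures mRNA induction of a GAL4-UAS-driven reporter in human HepG2 cells transiently expressing PXR fused to Gal4, following 24 h treatment. DMSO served as negative control and baseline.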

In experiment [14] the target is human Retinoic Acid Receptor gamma (RARg), RARG (gene 5916) (UniProt P13631). The experiment can be described thus: ATG_RARg_TRANS: Attagene TRANS-FACTORIAL HepG2 Assay for human Retinoic Acid Receptor gamma (RARg) (AID 2283009; active means hit-call score of the fitted dose curve at least 0.9, where 1 is the maximum). In outline:
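Transient transfection of HepG2 with multi-reporter constructs, then 24 h chemical treatment. Total RNA isolated, reverse-transcribed, PCR-amplified, fluorescently labelled and resolved by capillary electrophoresis; activity scored as mRNA induction versus DMSO.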

Experiment [15] deals with human RAR-related Orphan Receptor gamma (RORg), RORC (gene 6097) (UniProt P51449). The experiment can be described thus: ATG_RORg_TRANS: Attagene TRANS-FACTORIAL HepG2 Assay for human RAR-related Orphan Receptor gamma (RORg) (AID 2283011; active means hit-call score of the fitted dose curve at least 0.9, where 1 is the maximum). In outline: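 Activity is scored as increase in GAL4-UAS reporter mRNA over DMSO, detected by fluorescent RT-PCR and capillary electrophoresis in HepG2 cells transiently expressing a RORg-Gal4 chimera, 24 h after dosing.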
Chain of human RAR-related Orphan Receptor gamma (RORg), RORC (gene 6097) (P51449 whole entry, looked up, the tested form may be a part): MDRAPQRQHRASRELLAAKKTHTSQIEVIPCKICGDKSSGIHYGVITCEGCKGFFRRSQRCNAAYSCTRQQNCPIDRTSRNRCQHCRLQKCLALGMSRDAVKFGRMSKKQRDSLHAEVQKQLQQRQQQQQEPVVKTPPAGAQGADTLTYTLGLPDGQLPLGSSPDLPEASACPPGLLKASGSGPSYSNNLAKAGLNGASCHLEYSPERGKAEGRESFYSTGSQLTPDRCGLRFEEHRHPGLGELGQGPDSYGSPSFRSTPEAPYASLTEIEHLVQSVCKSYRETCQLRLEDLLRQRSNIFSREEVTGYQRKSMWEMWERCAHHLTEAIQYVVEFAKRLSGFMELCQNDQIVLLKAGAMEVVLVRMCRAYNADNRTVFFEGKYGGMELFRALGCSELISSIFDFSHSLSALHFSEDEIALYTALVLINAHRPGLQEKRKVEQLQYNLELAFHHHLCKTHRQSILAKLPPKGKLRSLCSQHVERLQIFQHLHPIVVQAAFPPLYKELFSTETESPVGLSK

Experiment [16] has as its target Retinoic acid receptor RXR-alpha (Homo sapiens) (UniProt P19793). Briefly: ATG_RXRa_TRANS: Attagene TRANS-FACTORIAL HepG2 Assay for human Retinoid X Receptor alpha (RXRa) (AID 2283012; active means hit-call score of the fitted dose curve at least 0.9, where 1 is the maximum). In outline: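 Transient transfection of human HepG2 with multiple GAL4-UAS reporter constructs; 24 h compound exposure; total RNA isolated, reverse-transcribed, PCR-amplified, 6-FAM labelled, HpaI-cut, resolved by capillary electrophoresis. Positive-direction fit versus DMSO.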

Read-out in experiment [17]: Interleukin-8 (IL8), CXCL8 (gene 3576)
Briefly: BSK_3C_IL8: BioMAP Diversity Plus: 3C Assay for Interleukin-8 (IL8) Biomarker Activity (AID 2283020). Particulars: primary human endothelial cells (HUVEC); actives raise or lower the signal. The procedure, abridged:
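ELISA read-out of IL-8 from human umbilical vein endothelium, measured 24 h after chemical dosing. Activity is expressed relative to DMSO negative control, with both increases and decreases fitted.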

For experiment [18], the target named is human Retinoic Acid Receptor beta (RARb), RARB (gene 5915) (UniProt P10826). Briefly: ATG_RARb_TRANS: Attagene TRANS-FACTORIAL HepG2 Assay for human Retinoic Acid Receptor beta (AID 2283004; active means hit-call score of the fitted dose curve at least 0.9, where 1 is the maximum). The procedure, abridged:
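HepG2, transient MRTU transfection, NR–Gal4 chimera, 24 h treatment; RT-PCR plus CE fluorescence detection of reporter mRNA; gain of signal vs DMSO.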

Experiment [19] addresses human Thyroid Receptor alpha (THRa1), THRA (gene 7067) (UniProt P10827). Briefly: ATG_THRa1_TRANS: Attagene TRANS-FACTORIAL HepG2 Assay for human Thyroid Receptor alpha (THRa1) (AID 2283014; active means hit-call score of the fitted dose curve at least 0.9, where 1 is the maximum). In outline: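 First, HepG2 cells receive multiple GAL4-UAS reporter units and the chimeric receptor. They are then dosed for 24 h, after which RNA is reverse-transcribed, amplified, labelled, HpaI-cut and sized by capillary electrophoresis; gain relative to DMSO is scored.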

Read-out in experiment [20]: Human Leukocyte Antigen - DR isotype (HLADR), HLA-DRA (gene 3122)
Briefly: BSK_3C_HLADR: BioMAP Diversity Plus: 3C Assay for Human Leukocyte Antigen - DR isotype (HLADR) Biomarker Activity (AID 2283019).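 Further: ELISA of cell-surface HLA-DR on HUVEC 24 h after dosing.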 Particulars: primary human endothelial cells (HUVEC); actives raise or lower the signal. In outline: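 Endothelial cells from human umbilical vein are treated with test chemical; after 24 h, HLA-DR levels are measured by ELISA. Data are fitted in both directions using DMSO as the baseline.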

Structures are written as SMILES. Results filed as inconclusive are left out. Calls of active or inactive are those of the source. How the source made its calls, unless noted: active means hit-call score of the fitted dose curve at least 0.9, where 1 is the maximum; inactive means score below 0.9.

Chain of human Retinoid X Receptor beta (RXRb), RXRB (gene 6257) (P28702 whole entry, looked up, the tested form may be a part): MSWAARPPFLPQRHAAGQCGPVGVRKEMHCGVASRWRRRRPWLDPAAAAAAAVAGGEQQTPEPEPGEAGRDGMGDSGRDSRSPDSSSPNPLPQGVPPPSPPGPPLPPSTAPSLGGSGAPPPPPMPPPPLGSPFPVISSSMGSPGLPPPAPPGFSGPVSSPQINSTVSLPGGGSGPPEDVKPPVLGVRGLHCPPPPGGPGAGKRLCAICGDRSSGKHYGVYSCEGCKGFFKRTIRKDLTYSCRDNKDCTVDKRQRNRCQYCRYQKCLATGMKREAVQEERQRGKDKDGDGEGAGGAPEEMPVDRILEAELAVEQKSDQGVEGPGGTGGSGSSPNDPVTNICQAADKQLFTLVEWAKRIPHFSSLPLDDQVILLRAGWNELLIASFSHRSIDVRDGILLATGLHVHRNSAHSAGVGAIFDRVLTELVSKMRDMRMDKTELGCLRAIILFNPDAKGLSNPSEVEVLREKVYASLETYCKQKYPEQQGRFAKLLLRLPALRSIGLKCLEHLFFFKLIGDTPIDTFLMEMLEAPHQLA
Chain of Peroxisome proliferator-activated receptor gamma (Homo sapiens) (P37231 whole entry, looked up): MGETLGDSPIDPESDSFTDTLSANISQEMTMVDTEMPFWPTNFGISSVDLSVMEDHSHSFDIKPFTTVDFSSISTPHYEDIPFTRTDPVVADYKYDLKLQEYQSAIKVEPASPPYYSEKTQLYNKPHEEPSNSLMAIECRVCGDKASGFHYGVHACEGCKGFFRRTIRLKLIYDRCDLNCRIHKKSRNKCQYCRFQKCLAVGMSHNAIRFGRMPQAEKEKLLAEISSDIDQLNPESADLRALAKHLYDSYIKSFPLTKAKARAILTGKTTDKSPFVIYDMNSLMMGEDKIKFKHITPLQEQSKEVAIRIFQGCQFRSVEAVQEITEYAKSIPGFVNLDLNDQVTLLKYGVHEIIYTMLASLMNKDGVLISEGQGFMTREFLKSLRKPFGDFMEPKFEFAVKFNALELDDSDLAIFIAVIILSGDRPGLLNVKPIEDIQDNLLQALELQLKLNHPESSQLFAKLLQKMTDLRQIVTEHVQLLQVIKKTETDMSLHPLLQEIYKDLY
Chain of human Peroxisome Proliferator-activated Receptor alpha (PPARa), PPARA (gene 5465) (Q07869 whole entry, looked up, the tested form may be a part): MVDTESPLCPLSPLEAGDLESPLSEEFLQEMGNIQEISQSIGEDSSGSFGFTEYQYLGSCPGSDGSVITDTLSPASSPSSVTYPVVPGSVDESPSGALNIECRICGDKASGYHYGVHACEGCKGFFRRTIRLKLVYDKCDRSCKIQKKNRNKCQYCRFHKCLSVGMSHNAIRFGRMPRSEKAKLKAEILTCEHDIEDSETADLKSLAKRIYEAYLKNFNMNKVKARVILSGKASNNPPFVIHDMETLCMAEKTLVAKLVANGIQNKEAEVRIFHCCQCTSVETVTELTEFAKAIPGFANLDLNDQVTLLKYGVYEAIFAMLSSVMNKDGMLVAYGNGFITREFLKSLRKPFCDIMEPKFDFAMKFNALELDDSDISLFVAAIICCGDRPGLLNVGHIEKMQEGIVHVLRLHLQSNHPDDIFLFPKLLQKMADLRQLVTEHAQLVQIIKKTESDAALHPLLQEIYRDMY
Chain of Nuclear receptor subfamily 1 group I member 2 (Homo sapiens) (O75469 whole entry, looked up, the tested form may be a part): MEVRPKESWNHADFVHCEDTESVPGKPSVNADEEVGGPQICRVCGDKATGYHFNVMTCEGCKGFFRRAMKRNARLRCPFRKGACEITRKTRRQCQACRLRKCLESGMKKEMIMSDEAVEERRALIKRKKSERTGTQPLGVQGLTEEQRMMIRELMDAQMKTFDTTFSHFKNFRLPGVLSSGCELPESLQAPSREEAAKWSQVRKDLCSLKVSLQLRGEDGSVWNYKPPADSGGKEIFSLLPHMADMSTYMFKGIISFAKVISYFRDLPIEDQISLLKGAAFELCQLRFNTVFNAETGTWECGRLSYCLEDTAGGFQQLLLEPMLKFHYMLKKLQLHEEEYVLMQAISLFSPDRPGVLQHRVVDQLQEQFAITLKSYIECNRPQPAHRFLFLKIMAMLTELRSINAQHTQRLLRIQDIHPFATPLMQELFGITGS
Chain of human Peroxisome Proliferator-activated Receptor delta (PPARd), PPARD (gene 5467) (Q03181 whole entry, looked up, the tested form may be a part): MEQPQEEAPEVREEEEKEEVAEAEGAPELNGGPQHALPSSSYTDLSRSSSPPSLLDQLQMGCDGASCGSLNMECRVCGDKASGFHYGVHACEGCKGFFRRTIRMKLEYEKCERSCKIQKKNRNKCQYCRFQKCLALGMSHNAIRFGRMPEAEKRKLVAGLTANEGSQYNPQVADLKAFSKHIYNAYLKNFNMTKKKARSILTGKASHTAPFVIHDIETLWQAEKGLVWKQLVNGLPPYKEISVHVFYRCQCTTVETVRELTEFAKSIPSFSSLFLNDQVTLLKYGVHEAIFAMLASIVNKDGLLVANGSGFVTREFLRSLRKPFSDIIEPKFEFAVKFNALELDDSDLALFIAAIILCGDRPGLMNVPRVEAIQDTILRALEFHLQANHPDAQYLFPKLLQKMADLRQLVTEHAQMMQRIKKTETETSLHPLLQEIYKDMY
Chain of Retinoic acid receptor RXR-alpha (Homo sapiens) (P19793 whole entry, looked up, the tested form may be a part): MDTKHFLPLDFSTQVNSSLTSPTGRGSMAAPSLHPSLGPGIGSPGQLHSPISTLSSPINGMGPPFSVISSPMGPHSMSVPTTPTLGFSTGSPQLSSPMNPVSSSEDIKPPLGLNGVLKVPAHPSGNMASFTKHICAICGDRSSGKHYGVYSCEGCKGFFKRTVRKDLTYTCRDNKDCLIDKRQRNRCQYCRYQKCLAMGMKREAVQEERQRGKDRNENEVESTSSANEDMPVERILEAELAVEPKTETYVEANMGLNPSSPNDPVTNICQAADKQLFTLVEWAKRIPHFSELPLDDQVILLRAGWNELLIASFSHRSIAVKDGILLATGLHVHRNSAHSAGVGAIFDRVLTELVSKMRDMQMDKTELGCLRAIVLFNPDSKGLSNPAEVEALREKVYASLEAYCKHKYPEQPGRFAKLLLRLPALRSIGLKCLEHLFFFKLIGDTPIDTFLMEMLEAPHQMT
Chain of E-selectin (Homo sapiens) (P16581 whole entry, looked up): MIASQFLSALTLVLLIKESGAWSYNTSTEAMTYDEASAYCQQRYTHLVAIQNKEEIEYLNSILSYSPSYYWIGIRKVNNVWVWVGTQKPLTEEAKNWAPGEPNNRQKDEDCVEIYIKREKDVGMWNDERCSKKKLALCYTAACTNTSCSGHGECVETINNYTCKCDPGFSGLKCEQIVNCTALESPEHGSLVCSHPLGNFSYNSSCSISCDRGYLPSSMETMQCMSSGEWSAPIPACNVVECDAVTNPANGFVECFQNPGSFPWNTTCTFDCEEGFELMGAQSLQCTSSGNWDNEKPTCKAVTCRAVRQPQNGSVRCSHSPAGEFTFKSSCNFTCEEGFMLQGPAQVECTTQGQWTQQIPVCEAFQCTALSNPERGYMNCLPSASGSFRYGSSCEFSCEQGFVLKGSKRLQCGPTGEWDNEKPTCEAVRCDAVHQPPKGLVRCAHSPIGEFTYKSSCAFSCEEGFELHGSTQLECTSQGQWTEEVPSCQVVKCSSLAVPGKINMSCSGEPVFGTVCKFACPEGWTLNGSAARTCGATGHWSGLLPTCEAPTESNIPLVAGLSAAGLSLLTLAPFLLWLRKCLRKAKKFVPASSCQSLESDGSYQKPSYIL
Chain of human Retinoic Acid Receptor gamma (RARg), RARG (gene 5916) (P13631 whole entry, looked up): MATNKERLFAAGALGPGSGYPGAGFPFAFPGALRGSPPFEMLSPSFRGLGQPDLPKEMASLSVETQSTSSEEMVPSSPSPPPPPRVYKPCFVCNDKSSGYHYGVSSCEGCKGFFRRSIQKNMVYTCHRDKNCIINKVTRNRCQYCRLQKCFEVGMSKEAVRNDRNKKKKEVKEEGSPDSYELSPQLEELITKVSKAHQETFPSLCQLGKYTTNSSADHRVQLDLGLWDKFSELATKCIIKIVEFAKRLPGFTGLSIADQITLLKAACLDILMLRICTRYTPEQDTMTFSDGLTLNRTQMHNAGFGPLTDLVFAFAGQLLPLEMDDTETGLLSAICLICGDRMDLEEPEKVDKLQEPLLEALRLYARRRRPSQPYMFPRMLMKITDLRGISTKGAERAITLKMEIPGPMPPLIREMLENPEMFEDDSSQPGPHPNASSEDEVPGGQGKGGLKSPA
Chain of human Thyroid Receptor alpha (THRa1), THRA (gene 7067) (P10827 whole entry, looked up, the tested form may be a part): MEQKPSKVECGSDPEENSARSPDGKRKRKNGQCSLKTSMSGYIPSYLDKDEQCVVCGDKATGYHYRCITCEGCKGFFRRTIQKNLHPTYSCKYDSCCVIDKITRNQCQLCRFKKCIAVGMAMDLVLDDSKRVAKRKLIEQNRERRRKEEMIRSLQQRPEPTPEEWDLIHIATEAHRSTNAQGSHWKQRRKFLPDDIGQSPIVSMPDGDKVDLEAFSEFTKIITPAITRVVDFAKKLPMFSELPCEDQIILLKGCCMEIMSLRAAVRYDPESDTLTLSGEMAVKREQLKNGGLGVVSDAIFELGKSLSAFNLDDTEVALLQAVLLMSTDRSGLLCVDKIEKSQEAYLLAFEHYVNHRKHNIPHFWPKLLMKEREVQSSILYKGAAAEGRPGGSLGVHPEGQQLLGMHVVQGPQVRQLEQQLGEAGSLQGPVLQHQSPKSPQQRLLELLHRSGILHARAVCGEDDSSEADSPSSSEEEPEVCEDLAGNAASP

A word on the AC50: it is the concentration at which the activity in the assay is half-maximal. With `CCCc1cc(=O)[nH]c(=S)[nH]1`, the half-maximal activity concentration (AC50) in experiment [1] was 0.666 µM (active). In addition, the result in experiment [2], in [3], in experiment [4], in experiment [5], in experiment [6] and in [7] was inactive. In addition, the result in experiment [8], in experiment [9] and in [10] was inactive.

Consider `FC(F)(F)C(F)(F)C(F)(F)C(F)(F)C(F)(F)C(F)(F)CCI`, for which the molecule was classed as inactive in [11], in [2], in [3], in [12], in experiment [4] and in experiment [13]. Moreover, the outcome in experiment [14], in experiment [15], in [16], in experiment [6], in experiment [7] and in [8] was inactive. For the same molecule, the outcome in [9] and in experiment [10] was inactive.

Consider `CNC(=O)[C@H]1O[C@@H](n2cnc3c(NCc4cc(Cl)ccc4OCc4cc(C)no4)ncnc32)[C@H](O)[C@@H]1N`, for which the outcome in [1], in [2], in [3], in experiment [4], in [5] and in [13] was inactive. Further, the result in [15], in experiment [6], in experiment [7], in experiment [8] and in experiment [9] was inactive.

In the case of `COc1ccc2c(c1)c(CC(=O)O)c(C)n2C(=O)c1ccc(Cl)cc1`, the result in [11], in experiment [2], in experiment [3], in [4], in experiment [13] and in [16] was inactive. Also, the result in [7], in [8], in [9], in experiment [10] and in [17] was inactive.

Consider `Cc1ccc(C)c(O)c1C`, for which the call in [11], in experiment [2], in [3], in experiment [18], in experiment [4] and in [5] was inactive. The result in experiment [13], in experiment [14], in experiment [6], in experiment [19], in [7] and in experiment [8] was inactive. The outcome in [9], in [20] and in [17] was inactive.

Consider `CCCCCCCCCCCC(=O)OC`, for which the call in [11], in [2], in experiment [3], in experiment [5], in experiment [13] and in [16] was inactive. Further, the outcome in [7], in experiment [8], in experiment [9], in experiment [10], in experiment [20] and in [17] was inactive. For the same molecule, the AC50 was 20 µM (active) in experiment [4] and 57.9 µM (active) in [6].
